Source: PubChem BioAssay (NCI)
This is part of a sample that, as a whole, favours compounds with a hit. Of some 79,000 tested, about 15% had one in any assay. No stated cut-off is given here; in the data, active means growth inhibition above about 70%; inactive means the rest.

How the values were obtained:
[1] = NCI Yeast Anticancer Drug Screen. Data for the rad50 strain (AID 155);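 further: 0% = growth of vehicle-only cultures of the same strain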; conditions: S. cerevisiae rad50 strain growth inhibition; at 50.0 µM; stronger effect = higher value
How it was run: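 Relative growth inhibition (compound vs vehicle) was measured in yeast with a defined repair-gene alteration.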

[2] = NCI Yeast Anticancer Drug Screen. Data for the mec2-1 strain (AID 157); conditions: S. cerevisiae mec2-1 strain, at 50.0 µM, stronger effect = higher value
How it was run: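 Yeast mec2-1 mutant treated with compound. Readout: growth inhibition vs vehicle controls.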

[3] = NCI Yeast Anticancer Drug Screen. Data for the sgs1 mgt1 strain (AID 161);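 further: 0% = growth of cultures given vehicle only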; conditions: S. cerevisiae sgs1 mgt1 strain, at 50.0 µM, stronger effect = higher value
How it was run: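 Genetically altered yeast, compound exposure, growth inhibition relative to vehicle.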

[4] = NCI Yeast Anticancer Drug Screen. Data for the cln2 rad14 strain (AID 165);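 further: 0% = growth equal to vehicle treated cultures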; conditions: S. cerevisiae cln2 rad14 strain, at 50.0 µM, stronger effect = higher value
How it was run: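 cln2 rad14 yeast strain; compound exposure; growth inhibition read vs vehicle controls.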

[5] = NCI Yeast Anticancer Drug Screen. Data for the bub3 strain (AID 167); conditions: S. cerevisiae bub3 mutant strain, at 50.0 µM, stronger effect = higher value
How it was run: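 Screening used yeast with an engineered genetic alteration affecting cell cycle control. Compound-exposed cultures were compared with vehicle cultures, and reduced growth was taken as inhibition.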

[6] = NCI Yeast Anticancer Drug Screen. Data for the mlh1 rad18 strain (AID 175); conditions: S. cerevisiae mlh1 rad18 strain growth inhibition; at 50.0 µM; stronger effect = higher value
How it was run: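 Yeast w/ defined DNA-repair lesions; compound exposure; growth vs vehicle controls → % inhibition.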

Measured: growth inhibition

c1ccc2n[nH]nc2c1
inactive: [1] 19.1% | [2] -10.9% | [3] 7.3% | [4] 2.2% | [5] -4.8% | [6] 16.9%

C[CH2][Ge]([CH2]C)[CH2]C.C[CH2][Ge]([CH2]C)[CH2]C
inactive: [1] 6.5% | [2] 0.35% | [3] -2.45% | [4] -25.4% | [5] 0.9% | [6] -3%

C/C(CCC1CCCCC1)=N/NC(N)=O
inactive: [1] 14.6% | [2] 15.8% | [3] 5.25% | [4] 14.7% | [5] 12.7% | [6] -18.4%

C1CCC(C2CCCC[N-]2)[N-]C1.C1CCC(C2CCCC[N-]2)[N-]C1.[Cl][Ru][Cl] (stereo unspecified)
inactive: [1] 47% | [2] 8.55% | [3] 29.1% | [4] 6.8% | [5] -0.75% | [6] 18.9%

c1ccc(Oc2ccccc2-c2ccccc2)cc1
inactive: [1] 6.1% | [2] -26.1% | [3] -0.7% | [4] -0.65% | [5] -23.1% | [6] 15.9%

O=C(NC1CCCCC1)C(c1ccccc1)c1ccccc1
inactive: [1] 8.85% | [2] -3.3% | [3] 0.4% | [4] -18.7% | [5] 1.85% | [6] -10.9%

Cc1ccccc1NCS(=O)(=O)O
inactive: [1] 18.2% | [2] -18.3% | [3] 13.2% | [4] -6.35% | [5] -14.8% | [6] 4.6%

COc1ccc(Cl)cc1NC(=O)Nc1ccc(F)c([N+](=O)[O-])c1
inactive: [1] 10% | [2] 38% | [3] 29.2% | [4] -9.8% | [5] 33.5% | [6] 23.8%

O=C1/C(=C/c2ccc([N+](=O)[O-])cc2)CCCc2ccccc21
inactive: [1] 11.1% | [2] 6.8% | [3] 22.9% | [4] -22.3% | [5] -0.95% | [6] 21.9%

CC(C)C1=C(Cc2ccccc2)C(=O)O/C1=C\c1cc(Cl)c(O)c(Cl)c1
inactive: [1] 19.9% | [2] 8% | [3] 24.6% | [4] 25.6% | [5] 32.5% | [6] -30.9%

O=S1(=O)CC(N2CCCCC2)C1
inactive: [1] -3.95% | [2] 2.05% | [3] 17.3% | [4] -40.9% | [5] -3% | [6] -13.3%

CCCCCCC(CC)C(N)=O (stereo unspecified)
inactive: [1] 9.1% | [2] 7.8% | [3] -4.1% | [4] -7.8% | [5] -8.15% | [6] -7.6%

CCOC(=O)CCC1CCCO1 (stereo unspecified)
inactive: [1] -3.6% | [2] -19.1% | [3] -19.9% | [4] -4.8% | [5] -6.85% | [6] -1.05%

CCC(=O)/C=C/C1=C(C)CCCC1(C)C
inactive: [1] -9.95% | [2] -9.65% | [3] 6.25% | [4] -5.8% | [5] 5.8% | [6] -13.4%

CC1=CC(=C(C#N)C#N)c2ccccc2N1C
inactive: [1] 1.1% | [2] 4.35% | [3] -8.8% | [4] 3.75% | [5] 14.6% | [6] 1.85%

CC(=O)Cc1ccco1
inactive: [1] 14.5% | [2] -3.35% | [3] -8.8% | [4] 22.5% | [5] -2.2% | [6] -10.7%

CS(=O)(=O)N1COC(=O)[C@@H]1c1ccccc1
inactive: [1] 1.25% | [2] 25.4% | [3] 7% | [4] -3% | [5] 11.2% | [6] 3.05%

CCSc1nc(C)nc2c1cnn2-c1ccccc1
inactive: [1] -0.1% | [2] -6.7% | [3] -2.65% | [4] -35.6% | [5] -13.8% | [6] 1.95%

O=c1[nH][nH]c(=O)c2c1nc(SCc1ccc(Br)cc1)n2Cc1ccccc1
inactive: [1] 16.9% | [2] 0.3% | [3] -7.95% | [4] 1.85% | [5] -2.35% | [6] 3.8%

Cc1cc2oc(C)c(S(=O)(=O)NC(=O)Nc3ccc(Cl)cc3)c(=O)c2c(=O)o1
inactive: [1] -2.85% | [2] -0.45% | [3] -2.5% | [4] 3.55% | [5] 12.2% | [6] -2.8%

CCCCOCCC1CCNCC1
inactive: [1] -46% | [2] -44.1% | [3] -51.5% | [4] 10.8% | [5] -48% | [6] -24%
